ChEMBL document CHEMBL3988442, “University of Dundee, Small-Polar-MMV Screening Library” (2021)
For some of these results: Entries with a potency or affinity are not part of this list.

How the values were obtained:
Parameters in all cases: scale not given: direction of the effect not stated beside the values
[1] = target: Protein translocase subunit SecA (Escherichia coli (strain K12)) (UniProt P10408); test: Assay to Identify E. coli SecA ATPase Inhibitors; type: functional; settings: 30 µM
[2] = target: T1, Ubiquitin-activating enzyme e1, putative (Leishmania donovani (strain BPK282A1)) (UniProt E9BSI1); test: Leishmania donovani Ubiquitin Activating Enzyme (LdE1); type: functional; settings: 30 µM
T1 sequence (whole entry): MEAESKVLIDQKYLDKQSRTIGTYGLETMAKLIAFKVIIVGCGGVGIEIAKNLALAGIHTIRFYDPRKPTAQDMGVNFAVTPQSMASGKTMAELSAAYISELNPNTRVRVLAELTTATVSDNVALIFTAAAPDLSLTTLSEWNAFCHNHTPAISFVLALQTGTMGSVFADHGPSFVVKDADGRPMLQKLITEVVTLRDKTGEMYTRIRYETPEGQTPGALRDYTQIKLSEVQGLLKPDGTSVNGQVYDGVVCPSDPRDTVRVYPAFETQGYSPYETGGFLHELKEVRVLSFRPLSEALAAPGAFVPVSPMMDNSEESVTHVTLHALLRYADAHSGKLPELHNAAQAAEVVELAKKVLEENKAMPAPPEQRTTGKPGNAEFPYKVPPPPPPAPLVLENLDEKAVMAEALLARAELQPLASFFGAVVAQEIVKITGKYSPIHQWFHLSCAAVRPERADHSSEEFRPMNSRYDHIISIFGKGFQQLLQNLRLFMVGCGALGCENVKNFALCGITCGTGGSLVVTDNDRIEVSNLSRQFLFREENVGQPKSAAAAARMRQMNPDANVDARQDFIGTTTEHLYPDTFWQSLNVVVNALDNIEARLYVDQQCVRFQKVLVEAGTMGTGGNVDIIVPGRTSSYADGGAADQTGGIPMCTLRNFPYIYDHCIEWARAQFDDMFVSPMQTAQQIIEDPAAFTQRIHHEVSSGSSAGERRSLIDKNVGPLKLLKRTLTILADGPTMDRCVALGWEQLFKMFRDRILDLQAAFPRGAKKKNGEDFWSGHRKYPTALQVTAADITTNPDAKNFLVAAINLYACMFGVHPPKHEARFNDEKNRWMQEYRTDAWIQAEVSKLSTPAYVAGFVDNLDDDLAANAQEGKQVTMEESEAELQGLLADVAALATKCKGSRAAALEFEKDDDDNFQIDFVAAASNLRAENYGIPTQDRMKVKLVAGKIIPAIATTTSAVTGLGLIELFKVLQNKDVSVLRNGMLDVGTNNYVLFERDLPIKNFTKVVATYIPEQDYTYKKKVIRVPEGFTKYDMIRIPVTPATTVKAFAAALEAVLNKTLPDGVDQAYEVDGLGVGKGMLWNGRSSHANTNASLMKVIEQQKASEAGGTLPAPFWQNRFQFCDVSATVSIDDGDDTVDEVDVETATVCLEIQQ

[3] = target: AMP-activated protein kinase, AMPK (Homo sapiens) (UniProt P54646+O43741+P54619+Q9UGJ0+Q9Y478+Q13131+Q9UGI9); test: AMP-dependent Kinase enzyme assay. An in vitro enzyme assay that detects ADP turnover that is directly proportional to AMPK activity. This uses naive AMPK that is activated during the assay with MK-8722; type: functional; settings: 30 µM
[4] = target: Sialic acid-binding Ig-like lectin 9 (Homo sapiens) (UniProt Q9Y336); test: Hs-Siglec9 ALPHAscreen SOP 20170721; settings: 10 µM
Sequence of Sialic acid-binding Ig-like lectin 9 (Homo sapiens) (Q9Y336 whole entry): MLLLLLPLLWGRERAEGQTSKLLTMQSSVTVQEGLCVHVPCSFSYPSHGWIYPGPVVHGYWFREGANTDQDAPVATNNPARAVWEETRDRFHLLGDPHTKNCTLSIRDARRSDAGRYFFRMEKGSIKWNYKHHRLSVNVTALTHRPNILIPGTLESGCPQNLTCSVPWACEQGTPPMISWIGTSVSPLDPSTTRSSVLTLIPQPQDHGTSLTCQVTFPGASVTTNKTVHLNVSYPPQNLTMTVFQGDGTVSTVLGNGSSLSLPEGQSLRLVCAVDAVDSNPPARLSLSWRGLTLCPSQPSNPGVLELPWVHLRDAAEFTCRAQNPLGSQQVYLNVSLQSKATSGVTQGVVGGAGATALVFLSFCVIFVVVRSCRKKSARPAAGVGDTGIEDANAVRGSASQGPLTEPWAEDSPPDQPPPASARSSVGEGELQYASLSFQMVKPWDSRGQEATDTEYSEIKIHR

Trypanosoma cruzi = test: Trypanosoma cruzi phosphomannomutase and mannose-1-phosphate guanylyltransferase assay; type: functional; settings: 10 µM
[5] = target: T2, Arginase-2, mitochondrial (Homo sapiens) (UniProt P78540); test: in vitro enzyme assay to detect the production of urea directly proportional to the activity of Arginase II; type: functional; settings: 33.3 µM; also: in the data most compounds retested in dose-response had high values
T2 sequence (whole entry): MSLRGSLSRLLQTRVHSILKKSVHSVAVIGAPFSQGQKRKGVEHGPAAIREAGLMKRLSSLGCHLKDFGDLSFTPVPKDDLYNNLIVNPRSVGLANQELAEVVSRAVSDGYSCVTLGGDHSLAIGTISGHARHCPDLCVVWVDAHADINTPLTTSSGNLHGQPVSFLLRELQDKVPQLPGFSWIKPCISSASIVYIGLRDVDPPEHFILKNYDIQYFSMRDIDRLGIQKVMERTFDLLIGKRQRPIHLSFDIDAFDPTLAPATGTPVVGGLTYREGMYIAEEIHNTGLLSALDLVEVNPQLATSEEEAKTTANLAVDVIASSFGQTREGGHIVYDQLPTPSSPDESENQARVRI

[6] = target: T3, Proteasome subunit beta (Trypanosoma cruzi) (UniProt O96673); test: Trypanosoma cruzi proteasome chymotrypsin-like activity (TcProtChymo) assay.; also: in the data most compounds retested in dose-response had high values; type: functional; settings: 9.37 µM
T3 sequence (whole entry): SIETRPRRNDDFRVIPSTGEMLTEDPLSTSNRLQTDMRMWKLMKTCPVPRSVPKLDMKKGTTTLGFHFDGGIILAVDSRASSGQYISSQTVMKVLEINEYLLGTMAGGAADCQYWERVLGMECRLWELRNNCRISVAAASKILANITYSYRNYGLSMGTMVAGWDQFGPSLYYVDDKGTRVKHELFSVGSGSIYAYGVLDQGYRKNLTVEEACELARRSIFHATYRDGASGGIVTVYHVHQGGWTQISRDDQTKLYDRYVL

Homo sapiens = species on record: Homo sapiens; test: To identify inhibition of the IFN signalling (Jak-Stat) pathway via expression of an eGFP reporter gene under the control of an IFN-stimulated response element (ISRE) containing MxA promoter.; type: functional; settings: 30 µM
[7] = target: T4, Tyrosyl-tRNA synthetase, putative (Trypanosoma cruzi (strain CL Brener)) (UniProt Q4DSP6); test: Trypanosoma cruzi tyrosyl tRNA synthetase (TcYRS) _High Tyrosine SOP; type: functional; settings: 30 µM; also: in the data most compounds retested in dose-response had high values
T4 sequence (whole entry): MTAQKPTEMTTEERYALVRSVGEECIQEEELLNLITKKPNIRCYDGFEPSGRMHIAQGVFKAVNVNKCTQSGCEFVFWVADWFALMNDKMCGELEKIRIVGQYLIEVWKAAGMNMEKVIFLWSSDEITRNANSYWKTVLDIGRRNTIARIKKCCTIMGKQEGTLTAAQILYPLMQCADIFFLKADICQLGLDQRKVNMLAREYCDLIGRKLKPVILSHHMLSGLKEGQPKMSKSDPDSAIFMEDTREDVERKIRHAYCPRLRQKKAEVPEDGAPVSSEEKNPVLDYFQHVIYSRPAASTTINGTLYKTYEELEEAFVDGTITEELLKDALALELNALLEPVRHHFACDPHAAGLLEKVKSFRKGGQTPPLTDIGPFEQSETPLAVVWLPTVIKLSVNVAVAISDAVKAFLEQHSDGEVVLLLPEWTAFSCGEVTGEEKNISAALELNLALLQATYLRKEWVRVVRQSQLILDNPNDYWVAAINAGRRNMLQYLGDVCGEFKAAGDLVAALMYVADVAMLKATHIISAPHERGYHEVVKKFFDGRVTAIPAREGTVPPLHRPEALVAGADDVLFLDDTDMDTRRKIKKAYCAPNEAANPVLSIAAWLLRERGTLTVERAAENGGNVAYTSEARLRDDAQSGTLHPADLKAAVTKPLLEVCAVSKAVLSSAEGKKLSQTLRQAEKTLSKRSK

[8] = target: T4, Tyrosyl-tRNA synthetase, putative (Trypanosoma cruzi (strain CL Brener)); test: Trypanosoma cruzi tyrosyl tRNA synthetase (TcYRS) SOP; type: functional; settings: 30 µM
[9] = target: Chromo domain-containing protein 1 (Saccharomyces cerevisiae (strain ATCC 204508 / S288c) (Baker's yeast)) (UniProt P32657); test: ScCHD-1 Enzyme Inhibition Assay; type: functional; settings: 30 µM; also: in the data most compounds retested in dose-response had high values
Sequence of Chromo domain-containing protein 1 (Saccharomyces cerevisiae (strain ATCC 204508 / S288c) (Baker's yeast)) (P32657 whole entry, the tested form may be a part): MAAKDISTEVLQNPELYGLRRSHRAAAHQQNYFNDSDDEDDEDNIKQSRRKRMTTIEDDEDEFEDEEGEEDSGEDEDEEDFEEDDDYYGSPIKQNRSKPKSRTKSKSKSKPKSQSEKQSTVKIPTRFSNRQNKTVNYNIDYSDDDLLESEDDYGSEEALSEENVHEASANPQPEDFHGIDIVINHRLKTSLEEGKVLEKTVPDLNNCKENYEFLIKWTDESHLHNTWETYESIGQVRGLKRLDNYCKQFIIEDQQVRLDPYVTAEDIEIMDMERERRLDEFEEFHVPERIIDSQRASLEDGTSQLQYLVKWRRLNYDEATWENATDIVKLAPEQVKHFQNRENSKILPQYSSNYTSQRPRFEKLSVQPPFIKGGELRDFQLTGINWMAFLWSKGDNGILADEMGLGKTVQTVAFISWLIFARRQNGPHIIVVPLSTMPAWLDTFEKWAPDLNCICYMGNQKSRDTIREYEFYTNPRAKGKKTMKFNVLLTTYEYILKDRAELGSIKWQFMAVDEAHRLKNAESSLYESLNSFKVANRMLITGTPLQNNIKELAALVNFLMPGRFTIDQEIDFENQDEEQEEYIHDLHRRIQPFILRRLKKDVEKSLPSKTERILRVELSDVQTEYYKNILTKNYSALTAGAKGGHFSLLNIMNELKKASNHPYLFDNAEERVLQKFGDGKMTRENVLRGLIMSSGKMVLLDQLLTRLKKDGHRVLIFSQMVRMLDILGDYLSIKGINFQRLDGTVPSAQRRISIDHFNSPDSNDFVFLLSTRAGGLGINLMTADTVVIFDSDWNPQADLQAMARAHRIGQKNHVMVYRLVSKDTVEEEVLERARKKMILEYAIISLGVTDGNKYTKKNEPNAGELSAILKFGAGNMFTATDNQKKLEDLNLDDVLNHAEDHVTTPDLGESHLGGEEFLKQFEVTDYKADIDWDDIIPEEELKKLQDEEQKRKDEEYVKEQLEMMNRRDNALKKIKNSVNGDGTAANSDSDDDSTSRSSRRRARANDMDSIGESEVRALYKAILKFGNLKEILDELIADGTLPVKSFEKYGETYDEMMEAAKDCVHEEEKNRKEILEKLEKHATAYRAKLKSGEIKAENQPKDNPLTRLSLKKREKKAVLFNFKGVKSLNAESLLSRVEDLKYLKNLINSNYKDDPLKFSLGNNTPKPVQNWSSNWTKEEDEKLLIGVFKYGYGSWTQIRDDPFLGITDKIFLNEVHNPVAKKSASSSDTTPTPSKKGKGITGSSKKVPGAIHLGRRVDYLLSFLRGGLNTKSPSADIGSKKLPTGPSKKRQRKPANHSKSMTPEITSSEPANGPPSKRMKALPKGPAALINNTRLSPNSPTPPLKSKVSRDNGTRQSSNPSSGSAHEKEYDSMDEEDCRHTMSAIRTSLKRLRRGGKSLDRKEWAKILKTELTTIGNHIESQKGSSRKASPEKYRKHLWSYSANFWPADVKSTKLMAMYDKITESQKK

Sequence of Protein translocase subunit SecA (Escherichia coli (strain K12)) (P10408 whole entry): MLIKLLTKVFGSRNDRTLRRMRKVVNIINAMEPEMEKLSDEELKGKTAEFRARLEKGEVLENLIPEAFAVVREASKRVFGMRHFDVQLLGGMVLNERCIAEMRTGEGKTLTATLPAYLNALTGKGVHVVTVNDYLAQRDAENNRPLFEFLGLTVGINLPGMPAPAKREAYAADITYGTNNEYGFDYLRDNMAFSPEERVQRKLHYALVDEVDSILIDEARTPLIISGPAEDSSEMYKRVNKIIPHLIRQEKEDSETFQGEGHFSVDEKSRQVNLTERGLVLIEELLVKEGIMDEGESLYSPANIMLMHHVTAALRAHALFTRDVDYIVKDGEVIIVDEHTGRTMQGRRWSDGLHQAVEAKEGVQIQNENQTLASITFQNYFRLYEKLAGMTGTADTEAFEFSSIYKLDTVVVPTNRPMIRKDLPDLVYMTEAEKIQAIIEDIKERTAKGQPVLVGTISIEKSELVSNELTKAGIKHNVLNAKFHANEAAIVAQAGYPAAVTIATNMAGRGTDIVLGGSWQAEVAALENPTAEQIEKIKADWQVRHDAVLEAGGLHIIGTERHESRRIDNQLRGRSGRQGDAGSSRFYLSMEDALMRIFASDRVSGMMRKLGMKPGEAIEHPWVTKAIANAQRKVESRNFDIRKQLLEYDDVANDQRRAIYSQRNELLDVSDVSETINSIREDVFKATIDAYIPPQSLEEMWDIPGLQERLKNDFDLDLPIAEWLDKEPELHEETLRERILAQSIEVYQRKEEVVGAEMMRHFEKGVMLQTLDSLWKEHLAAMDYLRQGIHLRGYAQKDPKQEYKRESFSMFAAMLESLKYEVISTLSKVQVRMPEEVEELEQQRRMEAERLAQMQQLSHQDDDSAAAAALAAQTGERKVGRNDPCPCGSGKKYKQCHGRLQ

Row | Structure (SMILES) | Percent Effect [1] [%] | Percent Effect [2] [%] | Percent Effect [3] [%] | Percent Effect [4] [%] | Percent Effect (Trypanosoma cruzi) [%] | Percent Effect [5] [%] | Percent Effect [6] [%] | Percent Effect (Homo sapiens) [%] | Percent Effect [7] [%] | Percent Effect [8] [%] | Percent Effect [9] [%]
1 | COCC(=O)NCCn1ccc2c(OC)cccc21 | -0.301 | 17.3 | 0.941 | 6.9 | 0.393 | -3.7 | 10.5 | 19.7 | 6.35 | 15.4 | -8
2 | CN(Cc1ncc(C(C)(C)C)o1)C1CCCN(c2cccnn2)C1 (stereo not given) | -2.8 | 15.2 | -7.54 | -5.13 | 3.49 | 2.66 | 13.2 | 2.64 | 12.3 | 16.5 | -3.04
3 | COc1ccc(CN(C)C(=O)CCc2c(C)nc(C)[nH]c2=O)cc1OC | -2.11 | 6.94 | -3.92 | 5.86 | 5.15 | 0 | 20.2 | -1.63 | 7.37 | 12.8 | -3.31
4 | CC(NC(=O)NCC1(N2CCCCC2)CCCCC1)c1nncn1C (stereo not given) | -6.18 | 18.4 | -2.65 | 0.417 | 1.03 | 0 | -0.931 | 5.56 | 9.36 | 18.5 | -6
5 | c1cncc(OCC2CN(Cc3ccco3)Cc3nccn3C2)c1 (stereo not given) | -1.62 | 21.9 | -8.03 | 11.2 | 4.17 | 0 | 16 | 6.3 | 10.4 | 23.5 | -9.31
6 | CCCn1[nH]cc/c1=N\C(=O)CN1CCc2c(nc(C(C)C)n2C)C1 | -0.801 | 20.8 | -5.35 | -15.6 | -2.06 | -4.84 | 11.6 | 18.7 | 8.57 | 23.5 | -19.2
7 | Cc1cnn(Cc2cc(F)ccc2F)c1NC(=O)NC1CC1 | -4.44 | 16 | -4.15 | 41.4 | 5.94 | 29.7 | 15.5 | 10.9 | -16.9 | 21 | -4.35
8 | CN(Cc1ccc(F)cc1)C(=O)CN1CCOC(Cn2cncn2)C1 (stereo not given) | 0.893 | 17.7 | -2.68 | -5.85 | -7.65 | -1.52 | 17.6 | 36 | 1.48 | 3.8 | -4.1
9 | CN(C)CCNC(=O)CNC(=O)N1CCc2c([nH]c3ccc(Cl)cc23)C1 | -4.87 | -1.33 | 9.82 | 0.772 | -2.55 | -9.33 | 0.185 | -14.7 | -1.06 | -7.69 | -0.829
10 | CCc1nc(C(=O)N2CCN(C)CC2C)nn1-c1ccccc1Cl (stereo not given) | -3.02 | 15.8 | 15.7 | -9.77 | -7.19 | 0.36 | 8.04 | 12.9 | 5.42 | 11.1 | -9.77
11 | COc1ccnc(N2CCN(C(=O)Cc3ccc(C#N)cc3)CC2)n1 | -3.03 | 13 | -3.06 | 0.369 | 3.82 | 1.9 | 12.7 | 7.36 | 7.62 | 23.5 | -7.06
12 | O=C([C@H]1C[C@@H]2CCN(C3CCOCC3)C[C@@H]2O1)N1CCOCC1 | 4.05 | 5.33 | -5.76 | 14.3 | -3.48 | -54.7 | 16.8 | -8.99 | 7.29 | 12.5 | -5.71
13 | O=C(c1cc[nH]n1)N1CCC(Nc2cccnn2)CC1 | -5.6 | 7.79 | 1.01 | -11.8 | 8.52 | -2.74 | 9.62 | 5.31 | 6.67 | 11.8 | -18.4
14 | COc1ccc(CN2C[C@H]3CC[C@](O)(c4ccc(C)cn4)[C@H]3C2)c(F)c1 | -5 | 6.76 | 15.2 | 2.69 | -2.77 | -1.16 | -1.56 | 13.7 | 5.38 | 6.49 | -8.01
15 | O=C(NCC1CC1)C1CN(C(=O)c2cccc(Cl)c2)CC12CCOCC2 (stereo not given) | 1.58 | 10.4 | 52.3 | -13.8 | -9.37 | 5.81 | 16.4 | 12.4 | 2.12 | -8.97 | -9.61
16 | Cc1ncc2c(n1)CCN(C(=O)Cc1c(C)noc1C)C2 | -8.55 | 13.2 | -4.54 | 7.88 | 9.62 | -1.44 | 8.21 | -0.465 | 9.36 | 18.5 | -7.72
17 | Cc1ccc(N2CCCC(NCC(=O)NCC3CC3)C2)nn1 (stereo not given) | -4.97 | 6.33 | -6.37 | 2.61 | 1.13 | -1.94 | 15.8 | -5.61 | 7.29 | 15.2 | -25.7
18 | CN(C)C(=O)c1ccc2c(c1)N(C)C(CC(=O)NCc1ccno1)CO2 (stereo not given) | -0.872 | 6.94 | -9.68 | 0.254 | 1.85 | 15 | 20.7 | 18.1 | 7.37 | 10.3 | -2.72
19 | CN(C)Cc1nnc(C2CCN(c3nccc(N)n3)CC2)n1C1CC1 | -4.19 | 1.39 | -3.33 | -0.797 | 1.26 | 0.442 | 8.42 | -31.4 | 5.26 | 5.13 | -3.78
20 | CC(=O)N(Cc1ncc(C(C)C)o1)C1CCN(Cc2nccn2C)C1 (stereo not given) | -2.57 | 13.5 | -4.73 | 4.8 | 3.25 | -1.29 | 14.4 | -11.4 | 10.9 | 28.1 | -1.74
